Measured values as given in ChEMBL document CHEMBL5724796, “Tm Shift (DSF) assay results for EUbOPEN Chemogenomics Library” (2024).
Residues, ends and D or L forms follow the SMILES beside them. *: point of attachment. Boc = CC(C)(C)OC(=O)*

Tests used:
Details in all cases: Compound concentration 20.0 uM
[1] = target: Tyrosine-protein kinase ABL1 (Homo sapiens) (UniProt P00519)
[2] = target: Bromodomain-containing protein 4 (Homo sapiens) (UniProt O60885)
[3] = target: Cyclin-dependent kinase 2 (Homo sapiens) (UniProt P24941)
[4] = target: Casein kinase I isoform delta (Homo sapiens) (UniProt P48730)
[5] = target: Glycogen synthase kinase-3 beta (Homo sapiens) (UniProt P49841)
[6] = target: Mitogen-activated protein kinase 1 (Homo sapiens) (UniProt P28482)
[7] = target: T1, Aurora kinase A (Homo sapiens) (UniProt O14965)
T1 sequence (whole entry): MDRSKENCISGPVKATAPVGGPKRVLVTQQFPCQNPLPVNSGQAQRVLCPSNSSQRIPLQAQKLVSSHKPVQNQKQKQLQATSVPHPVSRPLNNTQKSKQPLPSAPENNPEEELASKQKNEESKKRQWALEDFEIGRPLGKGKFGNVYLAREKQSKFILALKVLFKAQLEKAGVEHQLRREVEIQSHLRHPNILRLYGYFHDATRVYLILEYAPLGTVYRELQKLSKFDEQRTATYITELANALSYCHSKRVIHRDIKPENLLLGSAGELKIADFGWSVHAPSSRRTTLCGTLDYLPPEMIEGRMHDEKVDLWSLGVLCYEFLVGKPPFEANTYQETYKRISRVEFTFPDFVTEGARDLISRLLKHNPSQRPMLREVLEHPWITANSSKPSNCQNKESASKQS

[8] = target: T2, Transcription intermediary factor 1-alpha (Homo sapiens) (UniProt O15164)
T2 sequence (whole entry): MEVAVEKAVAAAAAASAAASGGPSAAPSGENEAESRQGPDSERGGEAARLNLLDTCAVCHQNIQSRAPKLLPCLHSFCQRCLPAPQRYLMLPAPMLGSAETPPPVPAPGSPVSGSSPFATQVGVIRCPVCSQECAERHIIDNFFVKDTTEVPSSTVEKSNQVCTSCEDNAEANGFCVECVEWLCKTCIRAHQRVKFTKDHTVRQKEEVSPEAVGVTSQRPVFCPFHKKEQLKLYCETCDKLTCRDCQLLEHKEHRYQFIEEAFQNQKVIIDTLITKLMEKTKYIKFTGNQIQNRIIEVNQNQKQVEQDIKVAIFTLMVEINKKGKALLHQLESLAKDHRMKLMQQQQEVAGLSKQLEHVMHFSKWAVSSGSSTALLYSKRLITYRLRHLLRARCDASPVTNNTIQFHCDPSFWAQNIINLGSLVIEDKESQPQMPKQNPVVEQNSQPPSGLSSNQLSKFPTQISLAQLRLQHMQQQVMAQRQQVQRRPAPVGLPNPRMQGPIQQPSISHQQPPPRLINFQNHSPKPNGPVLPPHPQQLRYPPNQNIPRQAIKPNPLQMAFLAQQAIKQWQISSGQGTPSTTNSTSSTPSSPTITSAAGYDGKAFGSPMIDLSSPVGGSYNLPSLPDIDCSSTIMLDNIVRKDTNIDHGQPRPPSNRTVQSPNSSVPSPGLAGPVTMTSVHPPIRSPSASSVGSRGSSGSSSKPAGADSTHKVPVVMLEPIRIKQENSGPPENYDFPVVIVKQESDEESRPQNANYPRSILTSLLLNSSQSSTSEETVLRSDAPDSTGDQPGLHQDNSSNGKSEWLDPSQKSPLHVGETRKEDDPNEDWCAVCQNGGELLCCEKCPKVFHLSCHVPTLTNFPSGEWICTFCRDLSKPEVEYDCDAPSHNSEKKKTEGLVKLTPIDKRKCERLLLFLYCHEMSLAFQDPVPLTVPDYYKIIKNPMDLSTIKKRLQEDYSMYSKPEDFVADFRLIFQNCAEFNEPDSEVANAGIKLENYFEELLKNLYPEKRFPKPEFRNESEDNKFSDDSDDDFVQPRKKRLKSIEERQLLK

Sequence of Mitogen-activated protein kinase 1 (Homo sapiens) (P28482 whole entry): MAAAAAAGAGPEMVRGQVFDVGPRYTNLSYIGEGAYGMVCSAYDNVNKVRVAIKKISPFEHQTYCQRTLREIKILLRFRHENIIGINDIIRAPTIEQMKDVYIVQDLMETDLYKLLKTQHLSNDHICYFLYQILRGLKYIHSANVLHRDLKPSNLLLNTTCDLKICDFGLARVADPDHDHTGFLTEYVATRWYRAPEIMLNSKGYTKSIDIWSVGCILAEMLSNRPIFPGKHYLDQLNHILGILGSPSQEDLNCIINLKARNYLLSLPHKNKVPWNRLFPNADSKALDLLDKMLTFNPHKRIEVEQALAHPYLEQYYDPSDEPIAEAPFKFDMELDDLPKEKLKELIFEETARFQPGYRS
Sequence of Casein kinase I isoform delta (Homo sapiens) (P48730 whole entry, looked up, canonical isoform): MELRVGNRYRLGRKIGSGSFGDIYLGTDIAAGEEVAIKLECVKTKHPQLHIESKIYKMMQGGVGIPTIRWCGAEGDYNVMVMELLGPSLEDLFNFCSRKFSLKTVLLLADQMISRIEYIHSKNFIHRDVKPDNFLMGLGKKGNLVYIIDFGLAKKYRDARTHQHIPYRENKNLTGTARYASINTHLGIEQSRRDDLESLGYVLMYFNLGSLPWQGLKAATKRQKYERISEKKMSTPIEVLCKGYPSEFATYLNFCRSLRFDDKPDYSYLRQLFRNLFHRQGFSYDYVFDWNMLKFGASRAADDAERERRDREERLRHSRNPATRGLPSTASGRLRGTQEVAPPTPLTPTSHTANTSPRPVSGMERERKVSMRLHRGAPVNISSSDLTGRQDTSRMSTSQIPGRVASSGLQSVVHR
Sequence of Tyrosine-protein kinase ABL1 (Homo sapiens) (P00519 whole entry): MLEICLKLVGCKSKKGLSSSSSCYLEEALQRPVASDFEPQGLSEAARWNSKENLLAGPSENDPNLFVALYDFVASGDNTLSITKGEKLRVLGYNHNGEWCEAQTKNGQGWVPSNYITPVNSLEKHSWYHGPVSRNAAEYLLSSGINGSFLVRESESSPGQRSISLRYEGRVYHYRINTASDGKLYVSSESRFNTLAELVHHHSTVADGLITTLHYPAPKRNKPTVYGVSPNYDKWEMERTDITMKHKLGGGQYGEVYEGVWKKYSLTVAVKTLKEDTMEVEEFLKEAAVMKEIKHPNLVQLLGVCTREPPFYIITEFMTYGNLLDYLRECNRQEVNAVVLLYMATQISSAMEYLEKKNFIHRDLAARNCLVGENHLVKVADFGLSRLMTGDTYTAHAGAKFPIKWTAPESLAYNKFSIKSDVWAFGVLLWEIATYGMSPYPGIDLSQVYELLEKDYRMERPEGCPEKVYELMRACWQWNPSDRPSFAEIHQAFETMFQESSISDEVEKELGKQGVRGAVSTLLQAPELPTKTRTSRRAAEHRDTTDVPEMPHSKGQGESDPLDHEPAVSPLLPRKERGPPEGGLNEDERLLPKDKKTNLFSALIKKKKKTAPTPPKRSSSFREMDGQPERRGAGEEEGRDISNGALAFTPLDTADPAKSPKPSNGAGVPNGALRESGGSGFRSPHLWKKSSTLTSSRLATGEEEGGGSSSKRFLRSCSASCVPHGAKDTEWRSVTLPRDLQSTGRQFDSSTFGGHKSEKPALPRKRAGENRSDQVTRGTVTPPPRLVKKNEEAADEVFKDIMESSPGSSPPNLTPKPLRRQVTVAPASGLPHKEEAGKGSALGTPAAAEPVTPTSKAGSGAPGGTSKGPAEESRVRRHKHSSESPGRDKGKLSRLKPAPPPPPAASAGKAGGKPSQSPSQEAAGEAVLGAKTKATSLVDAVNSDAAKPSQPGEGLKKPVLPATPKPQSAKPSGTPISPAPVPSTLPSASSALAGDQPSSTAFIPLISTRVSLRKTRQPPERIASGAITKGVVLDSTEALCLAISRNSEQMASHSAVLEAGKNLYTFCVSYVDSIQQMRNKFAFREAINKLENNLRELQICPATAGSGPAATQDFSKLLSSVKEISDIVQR
Sequence of Glycogen synthase kinase-3 beta (Homo sapiens) (P49841 whole entry, looked up): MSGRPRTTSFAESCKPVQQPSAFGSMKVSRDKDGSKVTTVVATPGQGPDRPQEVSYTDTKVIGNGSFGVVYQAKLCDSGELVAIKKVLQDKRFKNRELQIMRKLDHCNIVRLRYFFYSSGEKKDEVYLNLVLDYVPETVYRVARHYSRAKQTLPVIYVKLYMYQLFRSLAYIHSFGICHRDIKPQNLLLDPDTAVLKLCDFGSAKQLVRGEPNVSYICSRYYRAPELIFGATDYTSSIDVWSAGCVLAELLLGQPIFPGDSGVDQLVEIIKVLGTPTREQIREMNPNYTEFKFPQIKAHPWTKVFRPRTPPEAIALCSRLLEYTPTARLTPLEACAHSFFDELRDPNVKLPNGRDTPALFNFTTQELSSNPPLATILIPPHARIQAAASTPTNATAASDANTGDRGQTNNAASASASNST

Row | SMILES | ΔTm [1] [°C] | ΔTm [2] [°C] | ΔTm [3] [°C] | ΔTm [4] [°C] | ΔTm [5] [°C] | ΔTm [6] [°C] | ΔTm [7] [°C] | ΔTm [8] [°C]
1 | Cn1c(NCCN(CCO)CCCc2ccc([N+](=O)[O-])cc2)cc(=O)n(C)c1=O | -0.01 | 0.07 | 0.08 | -0.29 | -0.66 | 0.09 | -1.33 | 0.26
2 | COc1cccc(Nc2c(C(N)=O)cnc3c(C)cc(S(=O)(=O)c4cccc(C(=O)N(C)C)c4)cc23)c1 | 0.62 | -2.14 | 0.36 | -0.04 | 0.04 | 0.14 | -0.98 | -0.26
3 | OC[C@H]1O[C@@H](c2ccc(F)c(Cc3cc4ccccc4s3)c2)[C@H](O)[C@@H](O)[C@@H]1O | 0.51 | -3.4 | 0.04 | -0.29 | -0.62 | 0.05 | -1.82 | -0.42
4 | CC(C)Nc1cc(-c2c[nH]c(C(=O)N[C@H](CO)c3cccc(Cl)c3)c2)c(Cl)cn1 | 1.43 | 6.89 | 8.63 | 0.57 | 14.2 | -1.26 | 13.7 | 0.98
5 | COc1cc(O)cc(CN2CCc3c(cc(Cn4ccn(C)c4=N)cc3-c3ccc(F)cc3C)C2=O)c1 | 0.41 | -3.72 | -0.56 | -0.83 | -0.55 | 0.04 | -2.93 | -1.53
6 | CCc1c(C)nc(-c2ccc(Cl)s2)nc1Nc1ccc(CC(=O)O)cc1 | 0.97 | -2.77 | 0.44 | -0.04 | 0 | 0.51 | -0.9 | 1.46
7 | Nc1ncnc2c1c(I)cn2[C@@H]1O[C@H](CO)[C@@H](O)[C@H]1O | 2.62 | -1.63 | 5.37 | 6.51 | 3.65 | 1.9 | 1.18 | 0.89
8 | CC(C)(C)OC(=O)N1CCC[C@H]1C(=O)N1CCC[C@H]1C=O (Boc-Pro-Pro-aldehyde) | 0.36 | -1.7 | 0.06 | -0.53 | -0.11 | 0.63 | -2.5 | -0.63
9 | C=CCn1c(N[C@@H]2C[C@H](c3ccc(OCc4ccccc4)cc3)CN(C)C2)nc2cc[nH]c2c1=O | 0.69 | 0.73 | -0.03 | -0.36 | -0.88 | 0.13 | -1.6 | 0.04
10 | CC(C)(O)c1ccc(N2Cc3c(ccnc3-c3ccc(F)cc3OCC(F)(F)F)C2=O)cc1 | 1.61 | -2.56 | -1.07 | 0.07 | 0.38 | -10.3 | 1.43 | -1.06
11 | CC(C)N(C(=O)c1cc(F)ccc1Oc1cncnc1N1CC2(CCN(C[C@H]3CC[C@H](NS(C)(=O)=O)CC3)CC2)C1)C(C)C | 0.57 | -1.5 | 0.13 | -0.36 | -0.7 | 0.13 | -2.37 | 0.16
